# Assay outcomes: PubChem BioAssay, several laboratories
# An excerpt weighted towards active compounds, which were near 8% of everything screened.
# PostGolgi yeast: growth inhibition of a yeast mutant, post-Golgi transport screen | post-Golgi transport phenotypic cell assay | inhibition, % at 10 µM | 0.9% of 98,000 active | AID 739;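 note: yeast cells grown in 1536-well plates; yeast grown about 18 h at 30C before absorbance read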
# Cav3 T inh: human Cav3.2 channel inhibition, primary screen; B-score at 10 µM; AID 449739; 4% of 100,000 active; Cav3.2-expressing cells, Fluo-4 calcium fluorescence FDSS; hits give low values;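 active = single-dose well whose peak fluorescence ratio is a statistical outlier from its plate by either plate-standardised score or position-corrected B-score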
# PostGolgi ctrl: growth of the yeast control strain, post-Golgi counter-screen | efflux-deficient yeast background strain, growth absorbance A615, 16 h | inhibition, % at 10 µM | 5% of 98,000 active
# Pyk2 oligo antag: antagonists of human Pyk2 oligomerization; 0.83% of 99,000 active; z-score (the deposit names both 25 µM and 10 µM); Q293 cells, Pyk2 FERM NanoBiT luminescence; hits give low values;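 active = Z-score of -3 or lower, scaled per plate to the spread of control and sample wells; inactive = z-score above -3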;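 note: negative z-score means lost luminescence so less FERM oligomerization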
# Starred values were filed as active, the others as inactive; x = no result given. Cut-off read from the data, not from the text of the source, unless noted: active = inhibition above about 30%; inactive = the rest.
SMILES,PostGolgi yeast,Cav3 T inh,PostGolgi ctrl,Pyk2 oligo antag
CCN(CC)S(=O)(=O)c1ccc(NC(=O)CN(c2cccc(C)c2)S(C)(=O)=O)cc1,x,-4.4*,x,-1
O=C(CSc1nnc(CN2CCOCC2)n1-c1ccccc1)Nc1ccc(Cl)cc1,-4,0.0065,3,2
CCOC(=O)c1cnc2ccc(OC)cc2c1Nc1ccc2c(c1)OCCO2,9,-3.4,15,-4*
Clc1ccc(Cn2ncc3c(NCCN4CCOCC4)ncnc32)cc1,-1,0.44,0,0.69
CCSc1nc2ccccc2n1C(=O)/C=C\c1ccc(OC)c(OC)c1,-2,1.8,-1,-1.2
O=C(N/N=C/c1cc2ccccc2nc1Cl)/C(=C/c1cccs1)NC(=O)c1ccccc1,9,-5.9*,4,-0.62
O=C(Nc1nc(-c2ccccn2)cs1)c1ccc(Cl)s1,37*,-1.5,24,x
Cc1ccc(-c2cc(C(=O)N(C)Cc3cnn(C)c3C)c3cc(Br)ccc3n2)cc1,x,x,x,-2.4
Cc1nc(-c2ccccc2)sc1-c1nc(-c2cccnc2)ncc1S(=O)(=O)c1ccccc1,2,-5*,32*,-2.4
O=C(/C=C/c1cccc2ccccc12)NCCC1=CCCCC1,-5,x,23,0.35
Cc1ccc(SCCNC(=O)c2cccc([N+](=O)[O-])c2C)cc1,9,-2.3,26,0.58
Nc1c(C(=O)c2ccccc2)sc(Nc2ccccc2)c1S(=O)(=O)c1ccccc1,x,-3.8*,x,-2.1
COC(=O)c1ccc(Oc2nc(Nc3ccc(C)c(C)c3)nc(N(C)C)n2)cc1,-1,-1.5,10,-1.2
Cc1ccc(-c2nnn(CC(=O)N(Cc3cccs3)C(C(=O)NC3CCCC3)c3ccncc3)n2)cc1 (configuration not stated),x,-1.5,x,0.74
O=C(NCc1ccco1)c1nnc(Cc2ccc(Cl)cc2)o1,2,-0.41,13,x
CCOc1nc(NC2CCCCC2)nc(NC(C)(C)C)n1,x,-5.3*,x,-1.2
COc1ccc(C(=O)CSc2nnc(CNc3nc(-c4ccccc4)cs3)n2C)cc1,-1,-5.7*,22,0.33
COc1ccc(-c2cnc(SCC(=O)Nc3cc(C)on3)n2Cc2ccco2)cc1,0,-4.5*,17,-2
CCOc1ccc(C(=O)CCc2nc3ccccc3s2)cc1,-6,-3.5,16,-3.3*
CCC1(C(=O)c2ccccc2)C2c3cc(Br)ccc3OC(=O)C21C(=O)N1CCOCC1 (configuration not stated),-4,-4.3*,22,-1
Cc1nc(-c2ccccc2)sc1-c1nc(-c2cccs2)ncc1S(=O)(=O)c1ccccc1,9,-4.8*,10,x
CC(C)(C)n1nc2c(c1NC(=O)c1ccc(S(=O)(=O)N3CCCC3)cc1)CSC2,2,-3.5*,7,0.81
Cc1nnc(SCC(=O)c2cc(C)n(-c3c(C)n(C)n(-c4ccccc4)c3=O)c2C)s1,3,1.1,7,1
Cc1cccc(CN2CCCC(C(=O)N3CCc4ccccc4C3)C2)c1 (configuration not stated),-1,0.061,-1,-0.33
CCOC(=O)C1CCCN(C(=O)c2cccs2)C1 (configuration not stated),10,0.48,-3,0.12
SMILES,PostGolgi yeast,Cav3 T inh,PostGolgi ctrl,Pyk2 oligo antag
CC(c1ccccc1)N1C(=O)c2ccccc2C1O (configuration not stated),2,0.24,7,x
CCOC(=O)c1nnn(-c2nonc2N)c1CN1CCc2ccccc2C1,1,-2.1,22,0.12
C=CCSC(=C(C#N)C#N)c1cc2c([nH]1)CCCC2,5,-6.3*,24,0.34
COc1ccccc1-c1c(C#N)c(SCC(=O)N2CCCC2)nc(C)c1C(N)=O,0,0.96,0,x
C=CCOC(=O)CN1C(=O)c2ccccc2C1=O,1,0.45,8,0.71
CCC(=O)N1CCCc2cc(S(=O)(=O)N3CCCc4ccccc43)ccc21,17,-1.4,35*,-1.3
O=C(COC(=O)Cc1ccc(S(=O)(=O)N2CCCCC2)s1)Nc1ccc2c(c1)OCO2,-3,-0.066,36*,0.24
O=C(Nc1ccccc1)OCN1C(=O)c2ccccc2C1=O,2,-0.57,3,1.8
O=C(/C=C/c1ccccc1Cl)Nc1ccncc1,-3,-0.43,16,0.79
CCOc1ccc2nc(NC(=O)CSc3nc4c(c(=O)n(C)c(=O)n4C)n3C(C)C)sc2c1,-3,x,19,-1.5
O=C(COC(=O)c1ccccc1S(=O)(=O)N1CCCCC1)NCC(F)(F)F,-1,1.2,14,1.2
CC(C)[C@@H]1NC(=O)c2cc([N+](=O)[O-])cc(F)c2NCCC[C@@H](C(N)=O)NC(=O)[C@H](CO)NC1=O,x,0.2,x,x
CSCCC(NC(N)=O)C(=O)NCc1ccc(Cl)cc1 (configuration not stated),9,0.049,-12,1.3
O=C(c1ccc(Cl)cc1Cl)N1CCC(c2nc3c(nnn3Cc3ccco3)c(=O)[nH]2)CC1,30*,-0.88,-10,-1.3
COc1cc(NC(=O)c2cnn3c(C)cc(C)nc23)c(OC)cc1Cl,0,0.83,41*,-0.09
Cc1ccc(NC2=CC(=O)CC(C)(C)C2)c(N)c1,-3,1.3,38*,0.33
COc1ccc(CNC(=O)C(c2ccc(C)o2)N(C(=O)c2csnn2)c2ccc(C(C)C)cc2)cc1 (configuration not stated),5,-7.1*,0,-0.89
c1ccc(-c2cc3c(ccc4nonc43)nn2)cc1,-1,0.1,10,-0.32
C/C=C1\COC(C(=O)NCc2ccccc2)(C(F)(F)F)C=C1C=C1CCCCC1 (configuration not stated),x,-4.3*,x,x
Cc1ccc(S(=O)(=O)N2CCN(C3CCC(c4ccccc4)CC3)CC2)cc1 (configuration not stated),89*,x,96*,x
O=C(NC1CCCCC1)C(c1ccncc1)N(Cc1ccccc1)C(=O)c1ccc(-c2ccccc2)[nH]1 (configuration not stated),9,x,12,-0.5
O=C(N/N=C/c1c(Nc2cccc(C(F)(F)F)c2)nc2ccccn2c1=O)c1ccccc1[N+](=O)[O-],x,x,x,-0.67
c1ccc(CN2CCN(c3nc(-c4ccccc4)nc(-n4ccnc4)n3)CC2)cc1,48*,-0.037,77*,-0.62
CC(C)(C)c1ccc(C(=O)NNc2cc(N3CCCCC3)nc(N3CCCCC3)n2)cc1,16,-8.3*,27,-2.7
CCN(CC)c1nc(SCC(=O)O)nc(N(CC)CC)n1,17,1.4,40*,-0.73
SMILES,PostGolgi yeast,Cav3 T inh,PostGolgi ctrl,Pyk2 oligo antag
CCN(CC)c1ccc(/C=C2/C(=O)N(c3ccc([N+](=O)[O-])cc3)N=C2N2CCOCC2)cc1,-2,x,34*,x
Cc1[nH]nc2c1/C(=N/O)CC(c1ccccc1)C2 (configuration not stated),-1,0.21,-1,-0.5
C=CCc1ccc(OCC(O)COc2ccc(CC=C)cc2OC)c(OC)c1,-3,-8.9*,12,-1.8
CCOC(=O)c1c(-c2cccs2)csc1NC(=O)CSc1ncn[nH]1,-3,-4.7*,19,-1.4
Cc1nn(CC(=O)O)c(C)c1Cl,-10,1.3,-1,-0.29
CCc1cccc(NC(=O)CN(c2ccc(OC)cc2)S(=O)(=O)c2c(C)n[nH]c2C)c1,5,-4.2*,-1,-3.2*
O=C(CCC(=O)N1CCN(S(=O)(=O)c2ccc(Cl)cc2)CC1)NC1CCCc2ccccc21 (configuration not stated),14,-5.2*,0,0.31
O=C(CSc1nc(Nc2ccccc2)nc(N2CCOCC2)n1)N1CCCC1,17,1.4,8,-0.53
c1csc(CCNc2ncnc3sc4c(c23)CCC4)c1,-1,x,82*,x
